From ChEMBL document CHEMBL1961873, “Compounds: GSK PKIS; Assays: Nanosyn kinase panel” (2012) come the findings set out here.

For test [1], the target named is Serine/threonine-protein kinase PAK 6 (Homo sapiens) (UniProt Q9NQU5). As to conditions: at 1 µM.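 Further: values are mean percent inhibition of PAK6 kinase.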
Test [2] deals with Tyrosine-protein kinase ABL1 (Homo sapiens), P00519 [E255K]. As to conditions: at 0.1 µM.
Test [3] has the same test system. As to conditions: at 1 µM.
For test [4], the system named is Tyrosine-protein kinase ABL1 (Homo sapiens), P00519 [H396P]. As to conditions: at 0.1 µM.
Test [5] shares this test system. As to conditions: at 1 µM.
Test [6] deals with Tyrosine-protein kinase ABL1 (Homo sapiens), P00519 [M351T]. As to conditions: at 0.1 µM.
Test [7] has the same test system. As to conditions: at 1 µM.
Test [8] deals with Tyrosine-protein kinase ABL1 (Homo sapiens), P00519 [Q252H]. As to conditions: at 0.1 µM.
Test [9] has the same test system. As to conditions: at 1 µM.
The subject of test [10] is Tyrosine-protein kinase ABL1 (Homo sapiens), P00519 [T315I]. As to conditions: at 0.1 µM.

Sequence of Serine/threonine-protein kinase PAK 6 (Homo sapiens) (Q9NQU5 whole entry, looked up): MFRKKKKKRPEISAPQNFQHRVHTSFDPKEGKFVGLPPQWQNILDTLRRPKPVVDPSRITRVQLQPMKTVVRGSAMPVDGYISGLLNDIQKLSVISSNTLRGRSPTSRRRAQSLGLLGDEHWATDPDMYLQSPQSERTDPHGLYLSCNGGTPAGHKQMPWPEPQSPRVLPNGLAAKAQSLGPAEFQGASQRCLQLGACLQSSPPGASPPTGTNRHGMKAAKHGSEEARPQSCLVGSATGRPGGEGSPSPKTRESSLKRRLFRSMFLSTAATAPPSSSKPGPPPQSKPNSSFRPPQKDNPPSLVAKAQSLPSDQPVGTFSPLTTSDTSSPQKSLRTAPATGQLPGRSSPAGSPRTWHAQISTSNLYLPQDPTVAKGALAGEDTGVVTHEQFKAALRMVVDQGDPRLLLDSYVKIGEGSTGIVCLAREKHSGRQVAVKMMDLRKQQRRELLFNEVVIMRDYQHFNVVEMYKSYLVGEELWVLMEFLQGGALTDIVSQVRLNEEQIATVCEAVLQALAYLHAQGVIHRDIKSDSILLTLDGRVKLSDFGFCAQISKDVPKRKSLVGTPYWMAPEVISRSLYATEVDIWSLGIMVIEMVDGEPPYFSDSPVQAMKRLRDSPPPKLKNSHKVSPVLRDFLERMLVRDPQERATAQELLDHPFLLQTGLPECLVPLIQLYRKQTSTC

Broadly, the inhibition is the drop in the measured response relative to a control, in per cent. `O=C1Nc2ccccc2/C1=C/Nc1ccc2[nH]c(=O)[nH]c2c1`: the inhibition in test [1] is -6.29%; in test [2], 7.84%; in [3], 15%; in test [4], 7.55%; in [5], 23.4%; in [6], 4.2%. The inhibition was 24.6% in [7], 8.42% in test [8], 26% in test [9] and 4.38% in test [10].
As for `O=C(Nc1ccc(Oc2ccc3[nH]c(NC(=O)c4ccco4)nc3c2)cc1)Nc1cc(C(F)(F)F)ccc1F`, the inhibition is 6.45% in test [1]; 15.2% in [2]; 67.1% in test [3]; 60.1% in [4]; 92% in test [5]; 72.4% in [6]. For the same compound, the inhibition in test [7] came to 93.2%; in [8], 68.6%; in [9] it was 91.6%; in test [10] it was 76.3%.
`Cc1ccc(NC(=O)CC2CC2)cc1-c1ccc(C(=O)NCC2CC2)cc1`: the inhibition in test [1] is 1.56%; in test [2], 4.24%; in test [3], 5.26%; in test [4], 6.77%; in test [5], 3.96%; in test [6] it was 4.32%. Further, the inhibition in test [7] came to 3.09%; in [8] it was 6.39%; in test [9], 4.54%; in test [10] it was 2.14%.
In the case of `N#Cc1cccc(Nc2nccc(-c3cnn4ncccc34)n2)c1`, the inhibition in test [1] was -4.67%; in [2], 7.52%; in [3], 33%; in test [4] it was 13.6%; in [5], 51.8%; in [6], 16.2%. The inhibition in [7] turned out to be 60.8%; in [8] it was 15.2%; in test [9], 57%; in test [10], 8.12%.
Turning to `c1ccc(Nc2ncc(-c3ccccc3)o2)cc1`, the inhibition in [1] is -5.22%; in test [2], 2.44%; in test [3], 8.33%; in test [4], 6.74%; in [5] it was 20.6%; in test [6], 1.76%. Further, the inhibition in test [7] was 17.6%; in test [8], 5.59%; in test [9], 13.7%; in test [10] it was -0.57%.
For `Cc1ccc(O)cc1Nc1ccnc2ccc(S(C)(=O)=O)cc12`, the inhibition in test [1] was found to be 4.09%; in [2], 94.4%; in test [3] it was 95.8%; in test [4] it was 94.8%; in test [5], 96.4%; in test [6] it was 90.6%. Further, the inhibition was 94.3% in test [7], 93% in test [8], 96.3% in [9] and 3.68% in test [10].
As for `COC(=O)Nc1nc2cc(Oc3ccc(NC(=O)Nc4cccc(Br)c4)cc3)ccc2[nH]1`, the inhibition was -4.46% in test [1]; 4.52% in test [2]; 5.09% in test [3]; 16.4% in test [4]; 35% in test [5]; 42.6% in test [6]. The inhibition in test [7] is 54.6%; in test [8], 39.7%; in test [9] it was 57.8%; in [10] it was 30.1%.
In the case of `O=C1Nc2ccc(-c3cccnc3)cc2C1=Cc1cc(Br)c(O)c(Br)c1`, the inhibition was 7.69% in test [1]; 3.78% in [2]; 8.72% in test [3]; 3.44% in test [4]; 7.14% in test [5]; 4.37% in test [6]. In addition, the inhibition amounted to 6.55% in test [7], 2.79% in [8], 7.71% in test [9] and 2.69% in test [10].
Regarding `Cc1cc(O)cc(C)c1/C=C/c1cncc(C(=O)N(C)C)c1`, the inhibition in test [1] was -3.14%; in [2], 2.42%; in test [3], 5.44%; in test [4], 4.36%; in [5], 8.17%; in [6] it was 3.42%. For the same compound, the inhibition in test [7] stood at 7.17%; in test [8], 4.29%; in [9], 8.87%; in test [10], 2.58%.
Consider `Cc1ccc2c(-c3ccnc(Nc4cccc(C(F)(F)F)c4)n3)c(-c3ccccc3)nn2n1`, for which the inhibition in test [1] was -8.69%; in test [2], 3.52%; in [3] it was 19.7%; in [4], 11.3%; in test [5], 44.8%; in test [6] it was 24.1%. The inhibition in [7] was 68.2%; in [8], 24.2%; in [9], 69.1%; in test [10], 6.16%.
Regarding `C[C@@H](Oc1cc(-n2cnc3ccc(OCC4CCN(C)CC4)cc32)sc1C(N)=O)c1ccccc1C(F)(F)F`, the inhibition in [1] is -0.65%; in test [2], -1.19%; in test [3], 0.71%; in [4] it was -1.32%; in [5], 1.14%; in test [6], 0.4%. Besides, the inhibition is 2.58% in test [7], -0.85% in test [8], 1.8% in [9] and 0.36% in test [10].
As to `CCn1c(-c2nonc2N)nc2c(C#CC(C)(C)O)nc(OCCNC)cc21`, the inhibition in test [1] was 1.16%; in test [2] it was 2.13%; in test [3] it was 2.96%; in test [4], 3.72%; in test [5] it was 4.85%; in test [6] it was 1.62%. For the same compound, the inhibition in test [7] stood at 3.61%; in test [8], 3.81%; in test [9], 4.6%; in test [10], 1.77%.
As to `Oc1cccc(-c2nc(-c3ccccc3)[nH]c2-c2ccncc2)c1`, the inhibition in [1] was found to be 2.02%; in test [2], 6.54%; in test [3], 26.7%; in test [4], 9.87%; in [5], 36.6%; in test [6], 8.39%. The inhibition in [7] turned out to be 31.3%; in test [8], 7.9%; in test [9], 27%; in test [10], 3.52%.
Regarding `O=S(=O)(CCOCc1ccc(-c2ccc3ncnc(Nc4ccc(OCc5cccc(F)c5)c(Cl)c4)c3c2)o1)c1ccccc1`, the inhibition is -7.47% in [1]; 0.44% in test [2]; -0.12% in [3]; 0.4% in [4]; 2.46% in [5]; 1.57% in [6]. For the same compound, the inhibition in test [7] was 0.99%; in test [8], 3.02%; in test [9], 3.04%; in [10], -0.12%.
Regarding `CCS(=O)(=O)c1ccc(OC)c(Nc2ncc(-c3cccc(OC)c3)o2)c1`, the inhibition came out at 2.64% in test [1]; 34% in test [2]; 81.1% in test [3]; 41.6% in test [4]; 85.4% in test [5]; 43.2% in test [6]. Further, the inhibition in test [7] worked out at 86.1%; in test [8], 46.6%; in test [9], 86.5%; in [10], 6.23%.
Take `COC(=O)c1ccc2c(c1)C(=Cc1cc(Br)c(O)c(Br)c1)C(=O)N2`: the inhibition in test [1] was -6.8%; in [2] it was 2.18%; in test [3] it was 13.1%; in [4] it was 4.03%; in [5], 14.9%; in test [6], 0.64%. In addition, the inhibition in [7] worked out at 12.9%; in [8] it was 2.75%; in [9], 15.8%; in test [10], 1.82%.
Take `Nc1nccc(-c2c(-c3ccc(F)cc3)ncn2CCCN2CCOCC2)n1`: the inhibition in test [2] is 3.15%; in [3] it was 4.81%; in test [4] it was 2.47%; in test [5], 4.57%; in test [6], 0.51%; in test [7] it was 3.75%. For the same compound, the inhibition in test [8] came out at 2.53%; in test [9], 6.74%; in test [10] it was 2.38%.
